# Test results taken from paper PMC11062922 (Nature Chemical Biology, 2023).
# Read-outs that look alike come from different tables or passages of the source.
# What was measured:
# STK3 = settings: read-out: apparent Kd, n = 1
# STK4 = settings: read-out: apparent Kd, n = 1
# [1] = compound concentrations:100 nM and 1000 nM (sheet 'Lestaurtinib' of Supplementary Table 1),run:Lestaurtinib_02367_R1,Plate:MR003
# [2] = compound concentrations:100 nM and 1000 nM (sheet 'Lestaurtinib' of Supplementary Table 1),run:Lestaurtinib_02367_R2,Plate:MR003
# [3] = compound concentrations:100 nM and 1000 nM (sheet 'Lestaurtinib' of Supplementary Table 1),run:Lestaurtinib_02367_R3,Plate:MR003
# [4] = compound concentrations:100 nM and 1000 nM (sheet 'Lestaurtinib' of Supplementary Table 1),run:Lestaurtinib_02381_R1,Plate:MR004
# [5] = compound concentrations:100 nM and 1000 nM (sheet 'Lestaurtinib' of Supplementary Table 1),run:Lestaurtinib_02381_R2,Plate:MR004
# [6] = compound concentrations:100 nM and 1000 nM (sheet 'Lestaurtinib' of Supplementary Table 1),run:Lestaurtinib_02407_R3,Plate:MR005
# [7] = compound concentrations:100 nM and 1000 nM (sheet 'Lestaurtinib' of Supplementary Table 1),run:Lestaurtinib_02422_R1,Plate:MR006
# [8] = compound concentrations:100 nM and 1000 nM (sheet 'Lestaurtinib' of Supplementary Table 1),run:Lestaurtinib_02422_R2,Plate:MR006
# [9] = compound concentrations:100 nM and 1000 nM (sheet 'Lestaurtinib' of Supplementary Table 1),run:Lestaurtinib_02437_R1,Plate:MR007
# [10] = compound concentrations:100 nM and 1000 nM (sheet 'Lestaurtinib' of Supplementary Table 1),run:Lestaurtinib_02437_R2,Plate:MR007
# [11] = compound concentrations:100 nM and 1000 nM (sheet 'Lestaurtinib' of Supplementary Table 1),run:Lestaurtinib_02438_R1,Plate:MR008
# [12] = compound concentrations:100 nM and 1000 nM (sheet 'Lestaurtinib' of Supplementary Table 1),run:Lestaurtinib_02443_R1,Plate:MR009
# [13] = compound concentrations:100 nM and 1000 nM (sheet 'Lestaurtinib' of Supplementary Table 1),run:Lestaurtinib_02473_R2,Plate:MR010
substance,measurement,setting,value
Lestaurtinib,potency estimated from few doses,STK3; [1],39.1 nM
same,potency estimated from few doses,STK3; [2],37.3 nM
same,potency estimated from few doses,STK3; [3],42.9 nM
same,potency estimated from few doses,STK3; [4],32.9 nM
same,potency estimated from few doses,STK3; [5],38.2 nM
same,potency estimated from few doses,"STK3; compound concentrations:100 nM and 1000 nM (sheet 'Lestaurtinib' of Supplementary Table 1),run:Lestaurtinib_02407_R1,Plate:MR005",40 nM
same,potency estimated from few doses,"STK3; compound concentrations:100 nM and 1000 nM (sheet 'Lestaurtinib' of Supplementary Table 1),run:Lestaurtinib_02407_R2,Plate:MR005",29.8 nM
same,potency estimated from few doses,STK3; [6],30.1 nM
same,potency estimated from few doses,STK3; [7],51.1 nM
same,potency estimated from few doses,STK3; [8],62.7 nM
same,potency estimated from few doses,STK3; [9],38.1 nM
same,potency estimated from few doses,STK3; [10],50.7 nM
same,potency estimated from few doses,STK3; [11],29.8 nM
same,potency estimated from few doses,STK3; [12],41.6 nM
same,potency estimated from few doses,"STK3; compound concentrations:100 nM and 1000 nM (sheet 'Lestaurtinib' of Supplementary Table 1),run:Lestaurtinib_02443_R2,Plate:MR009",39.1 nM
same,potency estimated from few doses,"STK3; compound concentrations:100 nM and 1000 nM (sheet 'Lestaurtinib' of Supplementary Table 1),run:Lestaurtinib_02473_R1,Plate:MR010",47.3 nM
same,potency estimated from few doses,STK3; [13],42.2 nM
same,potency estimated from few doses,"STK3; compound concentrations:100 nM and 1000 nM (sheet 'Lestaurtinib' of Supplementary Table 1),run:Lestaurtinib_02482_R1,Plate:MR011",27.1 nM
same,potency estimated from few doses,"STK3; compound concentrations:100 nM and 1000 nM (sheet 'Lestaurtinib' of Supplementary Table 1),run:Lestaurtinib_02482_R2,Plate:MR011",44.7 nM
same,potency estimated from few doses,"STK3; compound concentrations:100 nM and 1000 nM (sheet 'Lestaurtinib' of Supplementary Table 1),run:Lestaurtinib_02482_R3,Plate:MR011",40.8 nM
same,potency estimated from few doses,"STK3; compound concentrations:100 nM and 1000 nM (sheet 'Lestaurtinib' of Supplementary Table 1),run:Lestaurtinib_02487_R1,Plate:MR012",28.6 nM
same,potency estimated from few doses,"STK3; compound concentrations:100 nM and 1000 nM (sheet 'Lestaurtinib' of Supplementary Table 1),run:Lestaurtinib_02487_R3,Plate:MR012",38.9 nM
same,potency estimated from few doses,"STK3; compound concentrations:100 nM and 1000 nM (sheet 'Lestaurtinib' of Supplementary Table 1),run:Lestaurtinib_02496_R1,Plate:MR013",45 nM
same,potency estimated from few doses,"STK3; compound concentrations:100 nM and 1000 nM (sheet 'Lestaurtinib' of Supplementary Table 1),run:Lestaurtinib_02496_R3,Plate:MR013",48.7 nM
same,potency estimated from few doses,"STK3; compound concentrations:100 nM and 1000 nM (sheet 'Lestaurtinib' of Supplementary Table 1),run:Lestaurtinib_02566_R2,Plate:MR014",41 nM
same,potency estimated from few doses,"STK3; compound concentrations:100 nM and 1000 nM (sheet 'Lestaurtinib' of Supplementary Table 1),run:Lestaurtinib_02566_R3,Plate:MR014",24.5 nM
same,potency estimated from few doses,"STK3; compound concentrations:100 nM and 1000 nM (sheet 'Lestaurtinib' of Supplementary Table 1),run:Lestaurtinib_02572_R2,Plate:MR015",50.4 nM
same,potency estimated from few doses,"STK3; compound concentrations:100 nM and 1000 nM (sheet 'Lestaurtinib' of Supplementary Table 1),run:Lestaurtinib_02572_R3,Plate:MR015",58.4 nM
same,potency estimated from few doses,"STK3; compound concentrations:100 nM and 1000 nM (sheet 'Lestaurtinib' of Supplementary Table 1),run:Lestaurtinib_02577_R1,Plate:MR016",36 nM
same,potency estimated from few doses,"STK3; compound concentrations:100 nM and 1000 nM (sheet 'Lestaurtinib' of Supplementary Table 1),run:Lestaurtinib_02577_R2,Plate:MR016",45 nM
same,potency estimated from few doses,"STK3; compound concentrations:100 nM and 1000 nM (sheet 'Lestaurtinib' of Supplementary Table 1),run:Lestaurtinib_02584_R1,Plate:MR017",38.6 nM
same,potency estimated from few doses,"STK3; compound concentrations:100 nM and 1000 nM (sheet 'Lestaurtinib' of Supplementary Table 1),run:Lestaurtinib_02584_R3,Plate:MR017",47.5 nM
same,potency estimated from few doses,"STK3; compound concentrations:100 nM and 1000 nM (sheet 'Lestaurtinib' of Supplementary Table 1),run:Lestaurtinib_02601_R1,Plate:MR018",59.1 nM
same,potency estimated from few doses,"STK3; compound concentrations:100 nM and 1000 nM (sheet 'Lestaurtinib' of Supplementary Table 1),run:Lestaurtinib_02601_R2,Plate:MR018",39.6 nM
same,potency estimated from few doses,"STK3; compound concentrations:100 nM and 1000 nM (sheet 'Lestaurtinib' of Supplementary Table 1),run:Lestaurtinib_02606_R2,Plate:MR019",46.2 nM
same,potency estimated from few doses,"STK3; compound concentrations:100 nM and 1000 nM (sheet 'Lestaurtinib' of Supplementary Table 1),run:Lestaurtinib_02606_R3,Plate:MR019",47.4 nM
same,potency estimated from few doses,"STK3; compound concentrations:100 nM and 1000 nM (sheet 'Lestaurtinib' of Supplementary Table 1),run:Lestaurtinib_02624_R1,Plate:MR020",53.2 nM
same,potency estimated from few doses,"STK3; compound concentrations:100 nM and 1000 nM (sheet 'Lestaurtinib' of Supplementary Table 1),run:Lestaurtinib_02624_R2,Plate:MR020",42.5 nM
same,potency estimated from few doses,"STK3; compound concentrations:100 nM and 1000 nM (sheet 'Lestaurtinib' of Supplementary Table 1),run:Lestaurtinib_02624_R3,Plate:MR020",40.4 nM
same,potency estimated from few doses,"STK3; compound concentrations:100 nM and 1000 nM (sheet 'Lestaurtinib' of Supplementary Table 1),run:Lestaurtinib_02724_R1,Plate:MR021",44.8 nM
same,potency estimated from few doses,"STK3; compound concentrations:100 nM and 1000 nM (sheet 'Lestaurtinib' of Supplementary Table 1),run:Lestaurtinib_02724_R2,Plate:MR021",42.8 nM
same,potency estimated from few doses,"STK3; compound concentrations:100 nM and 1000 nM (sheet 'Lestaurtinib' of Supplementary Table 1),run:Lestaurtinib_02724_R3,Plate:MR021",38.4 nM
same,potency estimated from few doses,"STK3; compound concentrations:100 nM and 1000 nM (sheet 'Lestaurtinib' of Supplementary Table 1),run:Lestaurtinib_02748_R1,Plate:MR024",35.8 nM
same,potency estimated from few doses,"STK3; compound concentrations:100 nM and 1000 nM (sheet 'Lestaurtinib' of Supplementary Table 1),run:Lestaurtinib_02748_R3,Plate:MR024",40.1 nM
same,potency estimated from few doses,"STK3; compound concentrations:100 nM and 1000 nM (sheet 'Lestaurtinib' of Supplementary Table 1),run:Lestaurtinib_02765_R1,Plate:MR026",38.6 nM
same,potency estimated from few doses,"STK3; compound concentrations:100 nM and 1000 nM (sheet 'Lestaurtinib' of Supplementary Table 1),run:Lestaurtinib_02765_R2,Plate:MR026",37.7 nM
same,potency estimated from few doses,"STK3; compound concentrations:100 nM and 1000 nM (sheet 'Lestaurtinib' of Supplementary Table 1),run:Lestaurtinib_02766_R3,Plate:MR027",42.9 nM
same,potency estimated from few doses,"STK3; compound concentrations:100 nM and 1000 nM (sheet 'Lestaurtinib' of Supplementary Table 1),run:Lestaurtinib_02768_R1,Plate:MR028",31.9 nM
same,potency estimated from few doses,"STK3; compound concentrations:100 nM and 1000 nM (sheet 'Lestaurtinib' of Supplementary Table 1),run:Lestaurtinib_02768_R3,Plate:MR028",40.1 nM
same,potency estimated from few doses,"STK3; compound concentrations:100 nM and 1000 nM (sheet 'Lestaurtinib' of Supplementary Table 1),run:Lestaurtinib_02795_R1,Plate:MR022",43.4 nM
same,potency estimated from few doses,"STK3; compound concentrations:100 nM and 1000 nM (sheet 'Lestaurtinib' of Supplementary Table 1),run:Lestaurtinib_02795_R2,Plate:MR022",27.8 nM
same,potency estimated from few doses,"STK3; compound concentrations:100 nM and 1000 nM (sheet 'Lestaurtinib' of Supplementary Table 1),run:Lestaurtinib_02795_R3,Plate:MR022",141 nM
same,potency estimated from few doses,"STK3; compound concentrations:100 nM and 1000 nM (sheet 'Lestaurtinib' of Supplementary Table 1),run:Lestaurtinib_02802_R1,Plate:MR029",22.4 nM
same,potency estimated from few doses,"STK3; compound concentrations:100 nM and 1000 nM (sheet 'Lestaurtinib' of Supplementary Table 1),run:Lestaurtinib_02802_R3,Plate:MR029",47.8 nM
same,potency estimated from few doses,"STK3; compound concentrations:100 nM and 1000 nM (sheet 'Lestaurtinib' of Supplementary Table 1),run:Lestaurtinib_02896_R1,Plate:MR030",38.8 nM
same,potency estimated from few doses,"STK3; compound concentrations:100 nM and 1000 nM (sheet 'Lestaurtinib' of Supplementary Table 1),run:Lestaurtinib_02896_R2,Plate:MR030",37.2 nM
same,potency estimated from few doses,"STK3; compound concentrations:100 nM and 1000 nM (sheet 'Lestaurtinib' of Supplementary Table 1),run:Lestaurtinib_02896_R3,Plate:MR030",37.9 nM
same,potency estimated from few doses,"STK3; compound concentrations:100 nM and 1000 nM (sheet 'Lestaurtinib' of Supplementary Table 1),run:Lestaurtinib_03172_R1,Plate:MR031",35 nM
same,potency estimated from few doses,"STK3; compound concentrations:100 nM and 1000 nM (sheet 'Lestaurtinib' of Supplementary Table 1),run:Lestaurtinib_03172_R3,Plate:MR031",39.7 nM
same,potency estimated from few doses,"STK3; compound concentrations:100 nM and 1000 nM (sheet 'Lestaurtinib' of Supplementary Table 1),run:Lestaurtinib_03252_R2,Plate:MR032",48.1 nM
same,potency estimated from few doses,"STK3; compound concentrations:100 nM and 1000 nM (sheet 'Lestaurtinib' of Supplementary Table 1),run:Lestaurtinib_03260_R3,Plate:MR033",36.6 nM
same,potency estimated from few doses,"STK4; compound concentrations:100 nM and 1000 nM (sheet 'Lestaurtinib' of Supplementary Table 1),run:Lestaurtinib_02339_R1,Plate:MR001",42 nM
same,potency estimated from few doses,"STK4; compound concentrations:100 nM and 1000 nM (sheet 'Lestaurtinib' of Supplementary Table 1),run:Lestaurtinib_02339_R2,Plate:MR001",40.1 nM
same,potency estimated from few doses,"STK4; compound concentrations:100 nM and 1000 nM (sheet 'Lestaurtinib' of Supplementary Table 1),run:Lestaurtinib_02339_R3,Plate:MR001",27.7 nM
same,potency estimated from few doses,"STK4; compound concentrations:100 nM and 1000 nM (sheet 'Lestaurtinib' of Supplementary Table 1),run:Lestaurtinib_02364_R1,Plate:MR002",35.9 nM
same,potency estimated from few doses,"STK4; compound concentrations:100 nM and 1000 nM (sheet 'Lestaurtinib' of Supplementary Table 1),run:Lestaurtinib_02364_R2,Plate:MR002",43 nM
same,potency estimated from few doses,"STK4; compound concentrations:100 nM and 1000 nM (sheet 'Lestaurtinib' of Supplementary Table 1),run:Lestaurtinib_02364_R3,Plate:MR002",43.2 nM
same,potency estimated from few doses,STK4; [1],35.7 nM
same,potency estimated from few doses,STK4; [2],35 nM
same,potency estimated from few doses,STK4; [3],39.1 nM
same,potency estimated from few doses,STK4; [4],35.8 nM
same,potency estimated from few doses,STK4; [5],36.2 nM
same,potency estimated from few doses,STK4; [6],33 nM
same,potency estimated from few doses,STK4; [7],44.8 nM
same,potency estimated from few doses,STK4; [8],50.1 nM
same,potency estimated from few doses,"STK4; compound concentrations:100 nM and 1000 nM (sheet 'Lestaurtinib' of Supplementary Table 1),run:Lestaurtinib_02422_R3,Plate:MR006",45.3 nM
same,potency estimated from few doses,STK4; [9],42 nM
same,potency estimated from few doses,STK4; [10],41.6 nM
same,potency estimated from few doses,"STK4; compound concentrations:100 nM and 1000 nM (sheet 'Lestaurtinib' of Supplementary Table 1),run:Lestaurtinib_02437_R3,Plate:MR007",4.01 nM
same,potency estimated from few doses,STK4; [11],36.6 nM
same,potency estimated from few doses,"STK4; compound concentrations:100 nM and 1000 nM (sheet 'Lestaurtinib' of Supplementary Table 1),run:Lestaurtinib_02438_R3,Plate:MR008",38.2 nM
same,potency estimated from few doses,STK4; [12],38.6 nM
same,potency estimated from few doses,"STK4; compound concentrations:100 nM and 1000 nM (sheet 'Lestaurtinib' of Supplementary Table 1),run:Lestaurtinib_02443_R3,Plate:MR009",36.6 nM
same,potency estimated from few doses,STK4; [13],44.6 nM
same,potency estimated from few doses,"STK4; compound concentrations:100 nM and 1000 nM (sheet 'Lestaurtinib' of Supplementary Table 1),run:Lestaurtinib_02473_R3,Plate:MR010",37.7 nM
